Reference: PubChem BioAssay (NCATS)
Several values for one entry are separate records, joined by “and”; a condition that tells them apart may be missing. Equal values may be shown once. Records with an inconclusive call do not appear. Activity calls are given as the source filed them. Unless noted, calls come from the whole dose curve; as a rule, active = well fitted curve in the direction sought with a large enough effect; inconclusive = small, poorly fitted or top-dose-only effect, or another doubt; inactive = no such curve, though single readings can be large; an effect the other way counts as inactive or inconclusive.

Legend:
[1] = molecular target: Cytochrome P450 3A4 (Homo sapiens) (UniProt P08684); experiment: qHTS Assay for Activators of Cytochrome P450 3A4 (AID 885); note: nearly all actives have a fitted effect of over 65% in size
How it was run: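 Human CYP3A4 dealkylates Luciferin-PPXE to luciferin, which luciferase detection converts to light. Substrate was at its KM (25uM), buffer 200mM KPO4, reaction 60 min at RT.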

[2] = MultiTox-Fluor Cytotoxicity Assay - LYMP1-003 - Dead Cells (AID 961);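 note: 0% = DMSO and 100% = tetraoctylammonium bromide; nearly all actives have a fitted effect of over 70% in size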
How it was run: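 LYMP1-003 human lymphoblastoid cells (2500/well) exposed to compound 16 h at 37 C in complete medium; dead-cell protease read with bis-AAF-R110 fluorescence (Ex/Em 485/520) after 60 min at room temperature. Normalized to DMSO and 15 uM tetraoctylammonium bromide; AC50 from Hill fit.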

[3] = Cell Viability - LYMP2-019 (AID 973);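 note: 0% = DMSO alone and full effect = 92 µM tetraoctylammonium bromide; nearly all actives have a fitted effect of over 55% in size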
How it was run: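 Cytotoxicity is scored as a concentration-dependent drop in cellular ATP after cells (2500/well) receive compound for 24 hr at 37 C. Tetraoctylammonium bromide serves as positive control.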

[4] = qHTS assay for environmental chemicals that activate the Aryl hydrocarbon Receptor (AhR) signaling pathway (AID 651777); settings: 1A2-DRE human hepatoma cells, luciferase, 24 h; activation: active compounds read high; note: % of control where 0% means no effect; nearly all actives have a fitted effect of over 15% in size
How it was run: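 Luminescence read-out: One-Glo added for 30 min at RT after 24 hr compound treatment (37 C, 5% CO2) of human hepatoma cells expressing a DRE/CYP1A2 promoter–luciferase reporter; increased signal indicates AhR activation.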

[5] = HepG2 viability counterscreen (readout 2: ATP content) against the NCATS DSHEA and TCM libraries (AID 1794840);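 note: HepG2 cells exposed to substances for about 24 h; 0% is about no effect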
How it was run: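 After HepG2 cells attach for ~4 h, substances are added and incubated ~24 h at 37C, 5% CO2. GF-AFC fluorescence then CellTiter-Glo luminescence give protease and ATP readouts.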

[6] = molecular target: Cytochrome P450 1A2 (Homo sapiens) (UniProt P05177); experiment: qHTS for inhibitors of CYPIA2 against the NCATS DSHEA and TCM libraries (AID 1919976); note: potency is the fitted concentration of half-maximal effect
How it was run: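 Enzyme and pro-luciferin substrate, or substrate alone as no-enzyme background, are pre-incubated with test samples for 15 min at room temperature. NADPH regeneration system (1x final) initiates a 30-45 min dark reaction; luciferase detection reagent follows before luminescence reading.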

[7] = qHTS Counterscreen for compound interference against the NCATS DSHEA and TCM libraries (AID 1919978); settings: firefly luciferase detection reagent interference, luminescence;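 note: compounds preincubated with 1 µM D-luciferin or buffer before detection reagent; % of control where 0% means no effect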
How it was run: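 Interference check: test samples were incubated with D-luciferin (final 1 uM) or buffer only for 15 min, room temperature, in a qHTS titration up to 39.8 uM, then developed with detection reagent and read by luminescence.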

[8] = Dual reporter qHTS for agonist of Pregnane X Receptor (hPXR) against the NCATS DSHEA and TCM libraries: Fluorescence readout (AID 1920058); note: 0% is about no effect
How it was run: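 Cells were plated at 2000 per well and allowed to attach for 5 h. Test substances were pinned in and incubated roughly 24 h. CellTiter-Fluor was then added and fluorescence measured after 1 h.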

[9] = Dual reporter qHTS for antagonist of Pregnane X Receptor (hPXR) against the NCATS DSHEA and TCM libraries: Fluorescence Readout (AID 1920061); note: 0% is about no effect
How it was run: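 hPXR-Luc HepG2 cells exposed 24 h at 37 C to compounds with 2 uM rifampicin in antagonist mode; luciferase luminescence measured by ONE-Glo, with CellTiter-Fluor viability read beforehand.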

[10] = molecular target: Cytochrome P450 1A2 (Homo sapiens) (UniProt P05177); experiment: p450-cyp1a2 (AID 410; calls by dose curve; note: potency is the fitted concentration of half-maximal effect)
How it was run: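 O-Demethylation of luciferin 6' methyl ether by human CYP1A2 is monitored as luciferase luminescence. Substrate sits at Km (100uM); enzyme is 20nM. Values are scaled to 57 uM furafylline as maximal inhibition.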

[11] = molecular target: Glucocorticoid receptor (Homo sapiens) (UniProt P04150); experiment: GR-EFC Redistribution (AID 451; calls by dose curve; note: potency is the fitted concentration of half-maximal effect); settings: CHO-K1 GR-EFC translocation, beta-gal luminescence, 2 h
How it was run: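 CHO-K1 cells stably expressing nuclear-localized β-gal enzyme acceptor and GR fused C-terminally to the enzyme donor fragment; ligand-driven nuclear translocation restores β-gal by complementation. Compounds titrated up to 46 uM final, 2 h at 37 °C; luminescence read.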

[12] = Viability counterscreen for agonist of constitutive androstane receptor (CAR) against the NCATS DSHEA and TCM libraries (AID 1794838); note: 0% is about no effect
How it was run: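 Multiplexed counterscreen: after 24 h compound exposure with 0.75 uM PK11195, HepG2-CYP2B6-hCAR viability was quantified fluorimetrically (CellTiter-Fluor, 405/540 nm) prior to the ONE-Glo luciferase read.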

[13] = molecular target: Nuclear receptor subfamily 1 group I member 3 (Homo sapiens) (UniProt Q14994); experiment: Primary qHTS for agonist of constitutive androstane receptor (CAR) against the NCATS DSHEA and TCM libraries (AID 1794839); settings: Potency: CAR antagonist co-added at 0.75 µM unless noted; note: potency is the fitted concentration of half-maximal effect;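 for activation: HepG2 cells expressing human CAR with a CYP2B6 reporter plus PK11195 antagonist; 0% is about no effect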
How it was run: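 Concentration–response screen in HepG2-CYP2B6-hCAR cells under 0.75 µM PK11195; 24 h exposure; luminescent reporter signal with multiplexed fluorescent viability.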

[14] = qHTS assay to identify small molecules that stimulate interleukin-8 (IL-8) secretion (AID 651758; active = well fitted activation curve with a large enough effect in the signal ratio; the % refers to the signal ratio; note: 0% is about no effect)
How it was run: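 Quantitative HTS in THP-1 monocytic cells at 2000 cells per well, with 16 hrs compound incubation at 37 C. IL-8 in the medium was then quantified by HTRF immunoassay, read after 1-3 hrs at room temperature.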

[15] = Cell Viability - LYMP2-006 (AID 978); note: series mostly up to about 92 µM; % is set by controls: 0 for no effect and ±100 for the full control effect; nearly all actives have a fitted effect of over 60% in size
How it was run: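 In this cytotoxicity screen, the human lymphoblastoid line grew in complete medium with test compounds for 24 hr at 37 C. Cellular ATP served as the viability signal.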

[16] = molecular target: Androgen receptor (Homo sapiens) (UniProt P10275); experiment: qHTS assay for small molecule agonists of androgen receptor signaling (AID 588515; active = well fitted curve in the direction sought with a large enough effect in the signal ratio, with a control signal flat; the % refers to the signal ratio; note: % is set by controls: 0 for no effect and ±100 for the full control effect); settings: AR-UAS-bla HEK293, beta-lactamase ratio, agonist 16 h; active compounds read high
How it was run: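 Stimulation of an AR-responsive β-lactamase reporter in GripTite HEK293 cells was measured after 16 h compound exposure at 37 °C, via CCF4 fluorescence after 2 h RT. EC50 from Hill fits, normalized to R1881 at 30 nM.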

[17] = molecular target: Androgen receptor (Homo sapiens) (UniProt P10275); experiment: qHTS assay for small molecule antagonists of androgen receptor signaling (AID 588516; active = well fitted curve in the direction sought with a large enough effect in the signal ratio, with a control signal flat, not every such curve was filed as active; the % refers to the signal ratio; note: % is set by controls: 0 for no effect and ±100 for the full control effect)
How it was run: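 Compounds tested in titration against 10 nM R1881 in AR-responsive bla reporter HEK 293 cells; CCF4 fluorescence (460/530 nm) after 16 h exposure gave IC50 and efficacy.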

Sequence of Cytochrome P450 1A2 (Homo sapiens) (P05177 whole entry, looked up): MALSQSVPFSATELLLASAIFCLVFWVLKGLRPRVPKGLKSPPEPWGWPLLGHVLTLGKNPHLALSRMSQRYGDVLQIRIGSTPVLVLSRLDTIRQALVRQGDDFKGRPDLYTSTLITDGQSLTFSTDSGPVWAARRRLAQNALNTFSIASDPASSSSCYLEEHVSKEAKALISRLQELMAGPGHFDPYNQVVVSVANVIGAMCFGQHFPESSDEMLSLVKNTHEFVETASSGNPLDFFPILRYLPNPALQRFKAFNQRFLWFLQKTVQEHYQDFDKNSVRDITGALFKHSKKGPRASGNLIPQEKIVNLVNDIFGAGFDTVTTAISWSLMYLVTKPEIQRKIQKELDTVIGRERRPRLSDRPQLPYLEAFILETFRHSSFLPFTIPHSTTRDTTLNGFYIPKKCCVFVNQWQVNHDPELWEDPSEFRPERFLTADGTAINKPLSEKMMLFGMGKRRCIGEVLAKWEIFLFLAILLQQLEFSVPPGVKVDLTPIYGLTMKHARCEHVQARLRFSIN
Sequence of Cytochrome P450 3A4 (Homo sapiens) (P08684 whole entry, looked up): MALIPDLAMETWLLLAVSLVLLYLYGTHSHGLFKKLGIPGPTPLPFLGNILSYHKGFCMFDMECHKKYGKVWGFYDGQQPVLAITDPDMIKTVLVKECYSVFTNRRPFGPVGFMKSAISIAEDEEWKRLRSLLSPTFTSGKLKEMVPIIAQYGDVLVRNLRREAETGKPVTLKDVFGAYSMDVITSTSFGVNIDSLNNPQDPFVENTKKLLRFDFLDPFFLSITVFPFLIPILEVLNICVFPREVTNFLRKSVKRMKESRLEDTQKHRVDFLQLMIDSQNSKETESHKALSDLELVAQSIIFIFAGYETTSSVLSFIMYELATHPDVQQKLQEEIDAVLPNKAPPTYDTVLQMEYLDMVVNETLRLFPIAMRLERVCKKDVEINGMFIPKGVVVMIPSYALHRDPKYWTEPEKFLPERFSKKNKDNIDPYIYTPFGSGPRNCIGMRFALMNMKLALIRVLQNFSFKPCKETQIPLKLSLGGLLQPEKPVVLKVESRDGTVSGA
Sequence of Nuclear receptor subfamily 1 group I member 3 (Homo sapiens) (Q14994 whole entry, looked up): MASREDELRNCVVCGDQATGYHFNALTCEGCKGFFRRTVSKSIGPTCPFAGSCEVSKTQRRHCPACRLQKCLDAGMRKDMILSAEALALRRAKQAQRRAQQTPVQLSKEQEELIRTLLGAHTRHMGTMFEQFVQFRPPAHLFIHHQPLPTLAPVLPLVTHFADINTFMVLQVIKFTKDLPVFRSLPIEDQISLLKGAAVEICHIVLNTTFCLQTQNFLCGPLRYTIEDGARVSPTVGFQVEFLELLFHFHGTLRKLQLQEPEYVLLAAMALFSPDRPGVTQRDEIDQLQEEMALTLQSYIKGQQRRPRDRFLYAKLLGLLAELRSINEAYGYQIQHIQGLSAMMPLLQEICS
Sequence of Androgen receptor (Homo sapiens) (P10275 whole entry, looked up): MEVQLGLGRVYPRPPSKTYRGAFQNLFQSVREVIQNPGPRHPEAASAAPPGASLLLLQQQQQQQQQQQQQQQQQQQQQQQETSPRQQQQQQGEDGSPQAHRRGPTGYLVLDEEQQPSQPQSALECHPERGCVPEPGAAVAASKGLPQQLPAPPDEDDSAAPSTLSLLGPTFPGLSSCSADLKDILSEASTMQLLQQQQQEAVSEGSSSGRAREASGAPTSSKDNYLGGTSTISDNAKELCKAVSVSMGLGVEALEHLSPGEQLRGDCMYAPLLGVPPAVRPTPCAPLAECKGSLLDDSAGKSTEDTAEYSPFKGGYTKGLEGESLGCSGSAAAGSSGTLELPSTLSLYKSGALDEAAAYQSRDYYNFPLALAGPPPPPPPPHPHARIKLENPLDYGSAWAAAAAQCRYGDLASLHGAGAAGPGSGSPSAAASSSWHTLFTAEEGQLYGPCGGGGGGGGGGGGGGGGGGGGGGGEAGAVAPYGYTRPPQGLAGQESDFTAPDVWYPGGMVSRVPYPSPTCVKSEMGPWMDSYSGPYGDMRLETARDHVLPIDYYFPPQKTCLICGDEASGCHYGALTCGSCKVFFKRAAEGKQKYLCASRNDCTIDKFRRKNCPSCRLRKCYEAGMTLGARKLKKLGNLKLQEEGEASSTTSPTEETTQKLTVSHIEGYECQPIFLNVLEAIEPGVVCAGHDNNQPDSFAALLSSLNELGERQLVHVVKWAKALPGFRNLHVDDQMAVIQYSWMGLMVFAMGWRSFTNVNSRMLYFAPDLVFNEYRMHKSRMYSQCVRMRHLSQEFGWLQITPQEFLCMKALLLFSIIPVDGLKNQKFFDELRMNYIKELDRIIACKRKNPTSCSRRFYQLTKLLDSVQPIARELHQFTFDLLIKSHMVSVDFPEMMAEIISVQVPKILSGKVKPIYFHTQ
Sequence of Glucocorticoid receptor (Homo sapiens) (P04150 whole entry, looked up, the tested form may be a part): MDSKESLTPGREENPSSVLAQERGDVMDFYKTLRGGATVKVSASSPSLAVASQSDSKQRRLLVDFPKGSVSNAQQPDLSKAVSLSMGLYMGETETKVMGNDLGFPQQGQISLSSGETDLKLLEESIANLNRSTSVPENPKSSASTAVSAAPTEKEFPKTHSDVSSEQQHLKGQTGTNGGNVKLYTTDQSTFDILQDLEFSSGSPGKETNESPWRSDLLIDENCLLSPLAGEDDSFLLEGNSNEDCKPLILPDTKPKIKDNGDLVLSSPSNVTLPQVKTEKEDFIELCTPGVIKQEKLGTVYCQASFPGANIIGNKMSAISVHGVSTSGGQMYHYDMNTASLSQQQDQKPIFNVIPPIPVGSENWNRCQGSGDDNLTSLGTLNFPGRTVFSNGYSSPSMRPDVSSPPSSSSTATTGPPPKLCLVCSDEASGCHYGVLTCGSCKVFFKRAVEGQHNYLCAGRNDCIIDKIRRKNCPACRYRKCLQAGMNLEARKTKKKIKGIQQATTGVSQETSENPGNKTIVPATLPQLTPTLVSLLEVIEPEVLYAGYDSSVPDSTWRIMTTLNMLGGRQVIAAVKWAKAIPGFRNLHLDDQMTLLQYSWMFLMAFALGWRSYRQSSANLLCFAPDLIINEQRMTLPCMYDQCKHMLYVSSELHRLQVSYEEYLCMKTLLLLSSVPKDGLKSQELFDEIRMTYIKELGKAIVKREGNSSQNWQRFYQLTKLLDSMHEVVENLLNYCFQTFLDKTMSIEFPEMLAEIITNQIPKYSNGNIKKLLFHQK

COC1=CC(=O)O[C@@H](/C=C/c2ccc3c(c2)OCO3)C1
inactive: Potency [1] | Potency [2] | Potency [3] | activation [4] 3.16% | outcome [5] | max response [7] 0.0511% | outcome [8] | outcome [9]
active: Potency [6] 11.2 µM

COc1cc2c(cc1O)C[C@H]1c3c(cc(OC)c(O)c3-2)CCN1C
active: Potency [10] 10 µM | Potency [13] 12.6 µM | Potency [6] 10 µM
inactive: Potency [11] > 46 µM | outcome [12] | outcome [5] | max response [7] -3.09% | outcome [8]

C=C[C@H]1CN2CCc3c([nH]c4ccccc34)[C@H]2C[C@@H]1/C(=C\OC)C(=O)OC
inactive: outcome [12] | Potency [13] | outcome [5] | max response [7] -1.5% | outcome [8] | outcome [9]

O=S(=O)(O)O
active: Potency [6] 35.5 µM
inactive: outcome [5] | max response [7] -1.96% | outcome [8] | outcome [9]

CC[C@@H]1CN2CC[C@]3(C(=O)Nc4ccccc43)[C@@H]2C[C@@H]1/C(=C\OC)C(=O)OC
inactive: outcome [12] | Potency [13] | outcome [5] | Potency [6] | max response [7] -3.13% | outcome [8] | outcome [9]

COc1cc2c(cc1O)CC1NCCc3cc(OC)c(OC)c-2c31 (configuration not stated)
inactive: outcome [12] | Potency [13] | outcome [5] | max response [7] -2.18% | outcome [8] | outcome [9]
active: Potency [6] 15.8 µM

S=C(S)N1CCCC1
inactive: Potency [1]

COC(=O)C1=CO[C@@H](C)[C@@H]2CN3CC[C@@]4(C(=O)Nc5ccccc54)[C@@H]3CC12 (some centres not stated)
inactive: outcome [12] | Potency [13] | outcome [5] | Potency [6] | max response [7] 3.44% | outcome [8] | outcome [9]

C=C[C@H]1CN2CC[C@@]3(C(=O)Nc4ccccc43)[C@@H]2C[C@@H]1/C(=C\OC)C(=O)OC
inactive: outcome [12] | Potency [13] | outcome [5] | Potency [6] | max response [7] -1.45% | outcome [8] | outcome [9]

COc1cc(OC)c(/C=C2/C(=O)Nc3ccccc32)c(OC)c1
inactive: Potency [1]

O=C=NC1CCCCC1
inactive: Potency [2] | Potency [3] | Potency [14]

Nc1c(Cl)c(Cl)nc(C(=O)O)c1Cl
inactive: Potency [15] | Potency [14]

Brc1ccccc1
inactive: Potency [3] | Potency [15] | activation [16] 9.26% and -0.282% | Potency [17]

C[N+](C)(C)Cc1ccccc1
inactive: Potency [2] | Potency [15] | Potency [14] | activation [4] -0.332% and -0.436%

C=CC(C)=O
inactive: Potency [2] | Potency [3]

N#CCCCl
inactive: Potency [14]

ClCBr
inactive: Potency [2] | Potency [15] | Potency [14] | activation [4] -0.711%

C=C(C)C(=O)OCC1CO1 (configuration not stated)
inactive: Potency [3] | Potency [15] | activation [4] 0.578%

Clc1nc(Cl)nc(Cl)n1
inactive: Potency [2] | Potency [15] | activation [4] 1.36% and 0.55%

CC(C)(C)OOC(C)(C)C
inactive: Potency [14]

C=C(Cl)Cl
inactive: Potency [3] | activation [16] 2.29% | Potency [17] | Potency [14]

C=CCOC(C)=O
inactive: Potency [2] | Potency [3] | Potency [15] | activation [16] -7.35%

O=C(Cl)C(Cl)(Cl)Cl
inactive: Potency [2]

CCOP(=S)(OCC)SCSC(C)(C)C
inactive: Potency [2]

C=CC(=O)OCC
inactive: Potency [2] | activation [4] -0.74%

C=CC(N)=O
inactive: Potency [2] | Potency [3] | Potency [15] | Potency [14] | activation [4] 0.655% and -0.766% and 0.336%
